Measured values published in the supplement of paper PMC11577813, “Eurasian spruce bark beetle detects lanierone using a highly expressed specialist odorant receptor, present in several functional sensillum types” (BMC Biology, 2024).
± gives the standard deviation of the averaged measurements.

How the values were obtained:
[1] = tested on: (+)-isopinocamphone A-neuron OSN class; test: net action potential response of A-neuron (blank-subtracted) (spikes/s (Hz)); higher = stronger excitation; details: 10 µg on filter paper; neuron: A neuron (large spike amplitude)
In short: (§1)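 Single sensillum recordings with tungsten electrodes were taken from one fixed antenna of live lab-reared adult Ips typographus, with each compound (10 μg in paraffin oil on filter paper in a pipette) given as a 0.5 s pulse at 0.3 L/min into a humidified, charcoal-filtered 1.8 L/min airstream. AutoSpike counts of A-neuron or B-neuron spikes in 0.5 s windows had the pre-stimulus count subtracted. Responses were then converted to spikes/s, blank-subtracted and averaged over 1–4 sensilla.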

[2] = tested on: (+)-trans-4-thujanol A-neuron OSN class; test: as above; details: 10 µg on filter paper; neuron: A neuron (large spike amplitude)
In short: as §1

[3] = tested on: (5S,7S)-trans-conophthorin A-neuron OSN class; test: as above; details: 10 µg on filter paper; neuron: A neuron (large spike amplitude)
In short: as §1

[4] = tested on: ipsdienol A-neuron OSN class; test: as above; details: 10 µg on filter paper; neuron: A neuron (large spike amplitude)
In short: as §1

[5] = tested on: myrcene A-neuron OSN class; test: as above; details: 10 µg on filter paper; neuron: A neuron (large spike amplitude)
In short: as §1

[6] = tested on: p-cymene A-neuron OSN class; test: as above; details: 10 µg on filter paper; neuron: A neuron (large spike amplitude)
In short: as §1

[7] = tested on: lanierone-responsive B-neuron OSN class (ItypOR36); test: net action potential response of lanierone B-neuron (blank-subtracted) (spikes/s (Hz)); higher = stronger excitation; details: 10 µg on filter paper, neuron: B neuron (small spike amplitude)
In short: as §1

[8] = co-localized A-neuron class: (4S)-cis-verbenol
[9] = co-localized A-neuron class: (5S,7S)-trans-conophthorin
[10] = co-localized A-neuron class: (+)-isopinocamphone
[11] = co-localized A-neuron class: (+)-trans-4-thujanol
[12] = co-localized A-neuron class: ipsdienol
[13] = co-localized A-neuron class: myrcene
[14] = co-localized A-neuron class: p-cymene

Row | Structure (SMILES) | net action potential response [1] | net action potential response [2] | net action potential response [3] | net action potential response [4] | net action potential response [5] | net action potential response [6] | net action potential response [7, 8] | net action potential response [7, 9] | net action potential response [7, 10] | net action potential response [7, 11] | net action potential response [7, 12] | net action potential response [7, 13] | net action potential response [7, 14]
1 | C=C(C)[C@@H]1CC=C(C)CC1 [(-)-Limonene] | -0.667 ± 4.2 | 2 ± 1.6 | 0 ± 2 | 5.33 ± 1.1 | 6 | 26.7 ± 13 | – | – | – | – | – | – | –
2 | C[C@@H]1C(=O)C[C@H]2C[C@@H]1C2(C)C [(+)-Isopinocamphone] | 172 ± 28 | -2 ± 5.9 | 1.33 ± 1.1 | – | -4 | -3.33 ± 2.3 | -0.667 ± 17 | 1.33 ± 5 | -5.33 ± 3.1 | 1 ± 2.6 | -2 ± 2 | -2 | -0.667 ± 3.1
3 | CCC(C)CO (racemic) [(±)-2-Methyl-1-butanol] | 0 ± 2 | 2.5 ± 6.8 | 5 ± 1.1 | – | 4 | 8 ± 4 | 0 ± 3.5 | 2 ± 3.3 | -2 ± 2 | 3.5 ± 3 | -1.33 ± 5 | -4 | -2 ± 4
4 | CCC/C=C\CO | 18 ± 19 | 25.5 ± 12 | -2 ± 6 | – | 2 | 0 | – | – | – | – | – | – | –
5 | CC1=C[C@@H](O)[C@H]2C[C@@H]1C2(C)C [(-)-trans-Verbenol] | 0.667 ± 10 | 5.5 ± 5.7 | 13 ± 20 | – | 6 | 2 ± 2 | – | – | – | – | – | – | –
6 | C=CC(=C)CCC=C(C)C [Myrcene] | -2 ± 2 | 0.5 ± 3 | 2 ± 10 | – | 128 | 3.33 ± 2.3 | – | – | – | – | – | – | –
7 | Cc1ccc(C(C)C)cc1 [p-Cymene] | -0.667 ± 2.3 | 0.5 ± 5.3 | 3.5 ± 3.4 | – | 0 | 146 ± 65 | – | – | – | – | – | – | –
8 | C=CC(O)CCCCC (racemic) [(±)-1-Octen-3-ol] | -4.67 ± 1.1 | 33 ± 24 | 1.5 ± 2.5 | -0.667 ± 2.3 | 2 | 1.33 ± 1.1 | – | – | – | – | – | – | –
9 | CCCCCC(O)CC (racemic) [(±)-3-Octanol] | 10 ± 10 | 57.5 ± 45 | 13 ± 10 | -0.667 ± 5 | 6 | 3.33 ± 2.3 | – | – | – | – | – | – | –
10 | CC1=CCC2CC1C2(C)C (stereo not drawn) [(+)-α-Pinene] | 3.33 ± 3.1 | 2.5 ± 3 | -1.5 ± 6.8 | – | 4 | 2.67 ± 1.1 | 0 ± 12 | -0.5 ± 4.7 | 0.667 ± 5.8 | 2 ± 2.8 | -4 ± 4 | -4 | 1.33 ± 7
11 | C[C@H]1C(=O)C[C@H]2C[C@@H]1C2(C)C [(-)-Pinocamphone] | 119 ± 57 | -0.5 ± 1.9 | 2 ± 2 | – | 0 | 3.33 ± 3.1 | – | – | – | – | – | – | –
12 | C=Cc1ccc(OC)cc1 [4-Vinyl anisole] | -0.667 ± 4.2 | 1.5 ± 3.4 | -1.33 ± 3.1 | – | -2 | 15.3 ± 14 | 1.33 ± 9 | 3.33 ± 4.6 | 1.33 ± 9.2 | -2.5 ± 5.5 | 2.67 ± 6.4 | 0 | 0 ± 7.2
13 | C[C@]12CCC[C@](C)(OC1)O2 (racemic) [(±)-Frontalin] | 2 ± 5.3 | 1 ± 3.5 | 96 ± 57 | – | -8 | 1.33 ± 1.1 | – | – | – | – | – | – | –
14 | CC(=O)OCc1ccccc1 [Benzyl acetate] | 4 ± 3.5 | 0 ± 2.8 | 1.33 ± 4.2 | – | -4 | 0 ± 4 | – | – | – | – | – | – | –
15 | COc1ccc(C)cc1 [4-Methyl anisole] | 7.33 ± 4.6 | 6.5 ± 3.4 | 2 ± 2 | – | -4 | 44 ± 12 | – | – | – | – | – | – | –
16 | C=CC(=C)C[C@@H](O)CC(C)C (racemic) [(±)-Ipsenol] | -1.33 ± 5 | 2 ± 2.8 | -1.33 ± 6.1 | – | -2 | -4 | -1.33 ± 5 | 0 ± 5.3 | 0 ± 3.5 | 0.5 ± 1.9 | -5.33 ± 2.3 | -4 | -8 ± 5.7
17 | C=C1[C@@H]2CC[C@@H](C2)C1(C)C (racemic) [(±)-Camphene] | -2 ± 2 | 1.5 ± 1 | -2.67 ± 3.1 | – | 0 | -3 ± 1.4 | -3.33 ± 8.3 | 0 ± 2 | -3.33 ± 1.1 | 0 ± 3.6 | 3.33 ± 2.3 | -4 | 0
